The target in one assay is Serine/threonine-protein kinase WNK2 (Homo sapiens) (UniProt Q9Y3S1). The note with it: at 10 µM.
Serine/threonine-protein kinase WNK3 (Homo sapiens), sequence (Q9BYP7 whole entry): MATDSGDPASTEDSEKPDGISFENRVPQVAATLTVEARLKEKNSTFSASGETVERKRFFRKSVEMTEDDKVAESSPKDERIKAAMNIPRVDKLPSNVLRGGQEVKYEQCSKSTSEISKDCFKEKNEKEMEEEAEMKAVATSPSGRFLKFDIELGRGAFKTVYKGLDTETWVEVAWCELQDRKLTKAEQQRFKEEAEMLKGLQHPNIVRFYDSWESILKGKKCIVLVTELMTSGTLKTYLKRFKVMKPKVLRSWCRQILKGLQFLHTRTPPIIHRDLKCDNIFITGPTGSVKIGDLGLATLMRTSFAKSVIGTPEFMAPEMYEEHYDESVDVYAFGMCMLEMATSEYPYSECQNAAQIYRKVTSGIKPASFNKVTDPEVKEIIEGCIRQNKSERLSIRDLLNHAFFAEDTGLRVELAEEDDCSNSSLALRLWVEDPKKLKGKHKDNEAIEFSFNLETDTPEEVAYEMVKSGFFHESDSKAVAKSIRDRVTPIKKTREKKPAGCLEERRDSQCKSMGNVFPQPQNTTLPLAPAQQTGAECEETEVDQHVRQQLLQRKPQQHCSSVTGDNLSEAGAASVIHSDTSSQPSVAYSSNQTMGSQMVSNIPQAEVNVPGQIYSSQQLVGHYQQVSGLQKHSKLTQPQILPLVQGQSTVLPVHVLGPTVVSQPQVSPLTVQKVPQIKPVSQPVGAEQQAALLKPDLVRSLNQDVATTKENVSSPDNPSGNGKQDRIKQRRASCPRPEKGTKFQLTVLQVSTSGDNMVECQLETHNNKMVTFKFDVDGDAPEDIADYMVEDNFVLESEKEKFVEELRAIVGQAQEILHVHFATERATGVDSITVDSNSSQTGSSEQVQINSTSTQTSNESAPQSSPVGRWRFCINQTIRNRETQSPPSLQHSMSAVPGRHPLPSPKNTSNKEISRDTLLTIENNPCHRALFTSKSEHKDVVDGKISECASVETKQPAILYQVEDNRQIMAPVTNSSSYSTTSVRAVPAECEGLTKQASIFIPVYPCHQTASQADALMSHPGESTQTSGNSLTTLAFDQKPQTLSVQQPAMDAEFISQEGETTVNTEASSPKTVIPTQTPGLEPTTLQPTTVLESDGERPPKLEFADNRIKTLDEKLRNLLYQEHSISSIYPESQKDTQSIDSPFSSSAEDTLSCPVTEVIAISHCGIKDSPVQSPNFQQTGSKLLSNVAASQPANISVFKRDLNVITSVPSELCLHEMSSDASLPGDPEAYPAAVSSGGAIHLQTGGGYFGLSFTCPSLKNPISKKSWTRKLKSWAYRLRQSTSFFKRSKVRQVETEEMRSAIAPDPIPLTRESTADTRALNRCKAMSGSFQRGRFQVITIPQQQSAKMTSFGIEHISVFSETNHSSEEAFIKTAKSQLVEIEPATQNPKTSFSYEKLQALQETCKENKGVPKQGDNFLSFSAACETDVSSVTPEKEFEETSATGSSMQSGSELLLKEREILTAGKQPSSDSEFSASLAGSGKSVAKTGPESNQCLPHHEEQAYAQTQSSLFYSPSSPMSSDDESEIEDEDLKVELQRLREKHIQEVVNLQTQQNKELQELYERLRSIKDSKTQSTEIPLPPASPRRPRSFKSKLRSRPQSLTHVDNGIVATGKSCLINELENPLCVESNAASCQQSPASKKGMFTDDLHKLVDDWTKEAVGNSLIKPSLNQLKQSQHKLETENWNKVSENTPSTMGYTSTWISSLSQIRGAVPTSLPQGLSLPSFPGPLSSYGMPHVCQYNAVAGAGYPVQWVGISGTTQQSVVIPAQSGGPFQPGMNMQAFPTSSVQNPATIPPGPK
Serine/threonine-protein kinase WNK2 (Homo sapiens), sequence (Q9Y3S1 whole entry): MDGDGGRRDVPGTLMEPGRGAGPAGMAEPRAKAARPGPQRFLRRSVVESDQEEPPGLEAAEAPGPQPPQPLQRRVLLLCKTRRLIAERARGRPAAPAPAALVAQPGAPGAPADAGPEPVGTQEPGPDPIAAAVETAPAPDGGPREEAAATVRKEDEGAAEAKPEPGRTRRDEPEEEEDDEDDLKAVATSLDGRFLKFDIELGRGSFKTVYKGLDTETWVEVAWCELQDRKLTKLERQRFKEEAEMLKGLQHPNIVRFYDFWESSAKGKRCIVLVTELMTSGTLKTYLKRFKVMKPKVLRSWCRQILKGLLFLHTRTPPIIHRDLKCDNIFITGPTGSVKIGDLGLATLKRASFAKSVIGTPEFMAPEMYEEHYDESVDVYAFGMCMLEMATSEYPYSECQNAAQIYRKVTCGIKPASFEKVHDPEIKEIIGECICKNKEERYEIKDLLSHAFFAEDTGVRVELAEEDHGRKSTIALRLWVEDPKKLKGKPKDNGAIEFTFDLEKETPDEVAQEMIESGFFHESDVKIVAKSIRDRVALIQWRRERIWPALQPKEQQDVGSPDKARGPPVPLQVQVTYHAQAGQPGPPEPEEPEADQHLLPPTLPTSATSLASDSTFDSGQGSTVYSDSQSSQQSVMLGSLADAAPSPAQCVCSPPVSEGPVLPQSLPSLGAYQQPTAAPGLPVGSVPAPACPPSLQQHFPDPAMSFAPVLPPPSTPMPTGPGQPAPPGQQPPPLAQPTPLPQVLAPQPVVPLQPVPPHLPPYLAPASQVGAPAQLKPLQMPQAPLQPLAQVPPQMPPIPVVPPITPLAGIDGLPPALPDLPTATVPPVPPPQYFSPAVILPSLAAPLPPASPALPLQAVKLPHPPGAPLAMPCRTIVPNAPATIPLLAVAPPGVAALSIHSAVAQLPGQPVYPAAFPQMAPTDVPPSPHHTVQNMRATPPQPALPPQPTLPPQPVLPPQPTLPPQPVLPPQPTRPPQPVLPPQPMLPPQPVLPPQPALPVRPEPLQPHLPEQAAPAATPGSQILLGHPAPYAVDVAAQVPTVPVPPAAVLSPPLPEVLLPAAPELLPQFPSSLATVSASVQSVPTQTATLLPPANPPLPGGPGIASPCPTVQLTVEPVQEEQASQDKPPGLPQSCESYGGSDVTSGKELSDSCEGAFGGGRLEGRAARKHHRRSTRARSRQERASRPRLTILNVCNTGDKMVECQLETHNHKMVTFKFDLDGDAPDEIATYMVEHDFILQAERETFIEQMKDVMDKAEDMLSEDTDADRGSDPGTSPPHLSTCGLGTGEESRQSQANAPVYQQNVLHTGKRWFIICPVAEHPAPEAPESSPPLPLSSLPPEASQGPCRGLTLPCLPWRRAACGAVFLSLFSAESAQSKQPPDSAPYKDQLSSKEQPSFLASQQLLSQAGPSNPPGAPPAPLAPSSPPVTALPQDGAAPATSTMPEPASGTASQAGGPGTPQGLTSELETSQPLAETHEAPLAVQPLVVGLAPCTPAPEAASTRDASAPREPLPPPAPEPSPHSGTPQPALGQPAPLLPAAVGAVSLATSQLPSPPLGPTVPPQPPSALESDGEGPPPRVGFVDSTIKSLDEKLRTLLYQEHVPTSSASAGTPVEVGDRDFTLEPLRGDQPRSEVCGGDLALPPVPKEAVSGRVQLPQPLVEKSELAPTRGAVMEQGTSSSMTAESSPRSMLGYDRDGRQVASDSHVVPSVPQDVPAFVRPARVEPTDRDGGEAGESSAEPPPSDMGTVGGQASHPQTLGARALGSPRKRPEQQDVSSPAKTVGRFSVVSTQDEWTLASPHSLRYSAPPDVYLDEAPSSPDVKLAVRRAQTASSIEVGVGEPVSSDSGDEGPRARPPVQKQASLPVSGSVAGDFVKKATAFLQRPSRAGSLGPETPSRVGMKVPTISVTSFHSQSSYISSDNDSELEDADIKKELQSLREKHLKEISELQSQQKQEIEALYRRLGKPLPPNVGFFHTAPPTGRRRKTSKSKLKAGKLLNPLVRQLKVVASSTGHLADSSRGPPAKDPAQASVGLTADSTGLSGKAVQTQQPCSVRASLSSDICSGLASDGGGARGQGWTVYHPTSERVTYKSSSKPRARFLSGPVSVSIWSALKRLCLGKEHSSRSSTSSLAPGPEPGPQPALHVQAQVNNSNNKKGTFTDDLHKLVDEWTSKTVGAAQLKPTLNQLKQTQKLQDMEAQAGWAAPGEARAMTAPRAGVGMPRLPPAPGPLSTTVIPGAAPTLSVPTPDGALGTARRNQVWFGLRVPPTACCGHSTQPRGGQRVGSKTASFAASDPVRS
Take `Nc1n[nH]c2nc3ccccc3nc12`: the residual activity (commonly the signal under treatment as a percentage of the control signal) came to 94%.
The same measure, in the same setting: to `NCCNc1ncc(C(N)=O)c(Nc2cccc(C(F)(F)F)c2)n1` belongs 80%.
Still for that read-out and setting: to `O=C(Nc1nc2ccccc2n1CCN1CCOCC1)c1cccc([N+](=O)[O-])c1` belongs 76%; to `COc1ccc(CNC(=O)Nc2ncc([N+](=O)[O-])s2)cc1`, 70%.
Same read-out and setting: to `O=C1Nc2ccccc2/C1=C\c1c(Cl)[nH]c2ccccc12` belongs 61%; to `CCN1/C(=C/C(C)=O)Sc2ccc(OC)cc21`, 70%; to `O=C(NC(NC(=S)Nc1ccc(F)c([N+](=O)[O-])c1)C(Cl)(Cl)Cl)C(c1ccccc1)c1ccccc1` (stereo not drawn), 95%.
Take `Fc1ccc(-c2nc3n(c2-c2ccncc2)CCS3)cc1`: the residual activity came out at 97%.
Same read-out and setting: with `Cc1cc(C)c(/C=C2\C(=O)Nc3ccccc32)[nH]1` the figure was 82%; with `O=c1cc(N2CCOCC2)oc2c(-c3ccccc3)cccc12`, 75%; with `O=C1NC(=O)C(c2c[nH]c3ccccc23)=C1c1c[nH]c2ccccc12`, 82%.
Consider `CC(C)c1nn(-c2c(Cl)cccc2Cl)c2nc(Cc3ccc(OCCO)cc3)[nH]c(=O)c12`, for which the residual activity was found to be 93%.
For `CC(C)N(CCC(=O)c1ccc2ccccc2c1)Cc1ccccc1`, the residual activity was determined as 86%.

A further assay concerns the target Serine/threonine-protein kinase WNK3 (Homo sapiens) (UniProt Q9BYP7). The note with it: at 1 µM.
As for `CN([C@@H](Cc1ccc(OS(=O)(=O)c2cccc3cnccc23)cc1)C(=O)N1CCN(c2ccccc2)CC1)S(=O)(=O)c1cccc2cnccc12`, the residual activity was 100% (inactive).
Turning to `CSc1nc(-c2ccc(F)cc2)c(-c2ccnc(NC(C)c3ccccc3)c2)[nH]1` (stereo not drawn), the residual activity was 96% (inactive).
For the compound `COc1ccc(Cl)cc1NC(=O)Nc1cc(C)nc2ccccc12`, the residual activity was 94% (inactive).
Same read-out and setting: to `O=C1Nc2ccc(Cl)cc2/C1=C/c1cc(Cl)c(O)c(Cl)c1` belongs 100% (inactive).
Still for that read-out and setting: to `O=C1NC(=O)C(c2cn(CCCO)c3ncccc23)=C1c1cnccn1` belongs 99% (inactive); to `Nc1ncnc2[nH]nc(Nc3ccc(F)cc3)c12`, 101% (inactive).

For another assay the target is unchanged. The note with it: at 10 µM.
Consider `CN([C@@H](Cc1ccc(OS(=O)(=O)c2cccc3cnccc23)cc1)C(=O)N1CCN(c2ccccc2)CC1)S(=O)(=O)c1cccc2cnccc12`, for which the residual activity worked out at 99%.
The same measure, in the same setting: with `CSc1nc(-c2ccc(F)cc2)c(-c2ccnc(NC(C)c3ccccc3)c2)[nH]1` (stereo not drawn) the figure was 94%.
Same read-out and setting: with `O=c1c(-c2ccc(F)cc2)c(-c2ccncc2)[nH]n1-c1ccc(Cl)cc1` the figure was 102%; with `O=C1Nc2ccccc2/C1=C\c1c(Cl)[nH]c2ccccc12`, 64%.
For `COc1ccc(Cl)cc1NC(=O)Nc1cc(C)nc2ccccc12`, the residual activity was 78%.
On to `CC(C)c1nn(-c2c(Cl)cccc2Cl)c2nc(Cc3ccc(OCCO)cc3)[nH]c(=O)c12`, for which the residual activity stood at 97%.
Regarding `CCN(CC)CCNC(=O)c1c(C)[nH]c(/C=C2\C(=O)Nc3ccc(Cl)cc32)c1C`, the residual activity was found to be 63%.
For `Nc1nccc(-c2c(-c3ccc(F)cc3)ncn2C2CCNCC2)n1`, the residual activity is 77%.
As to `O=C1Nc2ccc(Cl)cc2/C1=C/c1cc(Cl)c(O)c(Cl)c1`, the residual activity came out at 80%.
Same read-out and setting: to `O=C1NC(=O)C(c2cn(CCCO)c3ncccc23)=C1c1cnccn1` belongs 90%; to `CCOc1nc(NC(=O)Cc2cc(OC)ccc2OC)cc(N)c1C#N`, 73%.

In a further assay the target is Tyrosine-protein kinase Yes (Homo sapiens) (UniProt P07947). The note with it: at 1 µM.
Tyrosine-protein kinase Yes (Homo sapiens), sequence (P07947 2-543 limits assumed): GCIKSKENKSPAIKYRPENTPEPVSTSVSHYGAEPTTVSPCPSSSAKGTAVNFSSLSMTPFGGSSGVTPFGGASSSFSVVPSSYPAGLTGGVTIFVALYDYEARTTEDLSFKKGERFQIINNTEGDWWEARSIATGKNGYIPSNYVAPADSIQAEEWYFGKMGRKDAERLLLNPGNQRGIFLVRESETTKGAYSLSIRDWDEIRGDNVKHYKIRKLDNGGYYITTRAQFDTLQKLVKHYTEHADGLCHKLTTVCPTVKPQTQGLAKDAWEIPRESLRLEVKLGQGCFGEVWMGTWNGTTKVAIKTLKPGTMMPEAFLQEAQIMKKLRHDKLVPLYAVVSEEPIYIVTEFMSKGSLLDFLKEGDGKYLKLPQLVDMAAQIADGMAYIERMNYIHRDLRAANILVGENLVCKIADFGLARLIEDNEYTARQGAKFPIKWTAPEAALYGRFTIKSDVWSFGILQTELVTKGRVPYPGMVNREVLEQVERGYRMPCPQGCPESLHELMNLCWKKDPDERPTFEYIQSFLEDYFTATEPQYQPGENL
Consider `N#C/C(=C\c1ccc(O)c(O)c1)C(=O)NCc1ccccc1`, for which the residual activity turned out to be 104%.
Take `CCCCc1c(-c2ccc(OC)cc2)[nH]c2nccnc12`: the residual activity was found to be 51%.
Same read-out and setting: to `O=C1Cc2c([nH]c3ccc([N+](=O)[O-])cc23)-c2ccccc2N1` belongs 56%; to `CSc1nc(-c2ccc(F)cc2)c(-c2ccnc(NC(C)c3ccccc3)c2)[nH]1` (stereo not drawn), 99%; to `NCCNc1ncc(C(N)=O)c(Nc2cccc(C(F)(F)F)c2)n1`, 64%.
With `O=C(Nc1ccc(Cl)cc1)c1ccccc1NCc1ccncc1`, the residual activity turned out to be 117%.
For `COc1ccc(CNC(=O)Nc2ncc([N+](=O)[O-])s2)cc1`, the residual activity amounted to 10%.
Still for that read-out and setting: with `CCCCc1c(-c2ccc(O)cc2)[nH]c2nccnc12` the figure was 56%; with `Fc1ccc(-c2nc3n(c2-c2ccncc2)CCS3)cc1`, 131%; with `O=S(=O)(NCCNC/C=C/c1ccc(Br)cc1)c1cccc2cnccc12`, 116%.
Still for that read-out and setting: with `COc1cc2ncnc(Nc3cccc(Cl)c3)c2cc1OC` the figure was 30%; with `O=C1NC(=O)C(c2c[nH]c3ccccc23)=C1c1c[nH]c2ccccc12`, 100%.
For the compound `CCN(CC)CCNC(=O)c1c(C)[nH]c(/C=C2\C(=O)Nc3ccc(Cl)cc32)c1C`, the residual activity is 2%.
On to `Nc1nccc(-c2c(-c3ccc(F)cc3)ncn2C2CCNCC2)n1`, for which the residual activity was 78%.
The same measure, in the same setting: to `O=C1Nc2ccc(Cl)cc2/C1=C/c1cc(Cl)c(O)c(Cl)c1` belongs 96%; to `Nc1ncnc2[nH]nc(Nc3ccc(F)cc3)c12`, 93%.

The next assay shares this target. The note with it: at 10 µM.
For `N#C/C(=C\c1ccc(O)c(O)c1)C(=O)NCc1ccccc1`, the residual activity was 73%.
The same measure, in the same setting: to `CCCCc1c(-c2ccc(OC)cc2)[nH]c2nccnc12` belongs 69%; to `O=C1Cc2c([nH]c3ccc([N+](=O)[O-])cc23)-c2ccccc2N1`, 20%.
On the same count and under the same terms, to `CSc1nc(-c2ccc(F)cc2)c(-c2ccnc(NC(C)c3ccccc3)c2)[nH]1` (stereo not drawn) belongs 63%; to `NCCNc1ncc(C(N)=O)c(Nc2cccc(C(F)(F)F)c2)n1`, 3%; to `O=C(Nc1ccc(Cl)cc1)c1ccccc1NCc1ccncc1`, 75%.
Consider `COc1ccc(CNC(=O)Nc2ncc([N+](=O)[O-])s2)cc1`, for which the residual activity stood at 13%.
With `CCCCc1c(-c2ccc(O)cc2)[nH]c2nccnc12`, the residual activity was determined as 51%.
Same read-out and setting: to `O=C(NC(NC(=S)Nc1ccc(F)c([N+](=O)[O-])c1)C(Cl)(Cl)Cl)C(c1ccccc1)c1ccccc1` (stereo not drawn) belongs 100%; to `Fc1ccc(-c2nc3n(c2-c2ccncc2)CCS3)cc1`, 91%.
Take `COc1cc2ncnc(Nc3cccc(Cl)c3)c2cc1OC`: the residual activity came out at 3%.
Same read-out and setting: to `O=C1NC(=O)C(c2c[nH]c3ccccc23)=C1c1c[nH]c2ccccc12` belongs 36%.
Regarding `CC(C)c1nn(-c2c(Cl)cccc2Cl)c2nc(Cc3ccc(OCCO)cc3)[nH]c(=O)c12`, the residual activity came to 93%.
On the same count and under the same terms, with `CCN(CC)CCNC(=O)c1c(C)[nH]c(/C=C2\C(=O)Nc3ccc(Cl)cc32)c1C` the figure was -1%; with `Nc1nccc(-c2c(-c3ccc(F)cc3)ncn2C2CCNCC2)n1`, 11%.
For the compound `O=C1Nc2ccc(Cl)cc2/C1=C/c1cc(Cl)c(O)c(Cl)c1`, the residual activity was found to be 54%.
On the same count and under the same terms, to `Nc1ncnc2[nH]nc(Nc3ccc(F)cc3)c12` belongs 21%.

The record behind these values is ChEMBL document CHEMBL2218924, “A broad activity screen in support of a chemogenomic map for kinase signalling research and drug discovery” (Biochem J, 2013).
